# Read-outs that look alike come from different tables or passages of the source.
# Legend:
# ABCD3 = test system: ABCD3; set-up: species or system human, MV4-11 + K-562 + COLO205 + SK-N-BE2 + OVCAR-8; details: read-out: apparent Kd, compound concentrations: 100 nM and 1000 nM (sheet 'Samples'), n = 1
# PRKD1 = test system: PRKD1; set-up: species or system human, MV4-11 + K-562 + COLO205 + SK-N-BE2 + OVCAR-8; details: read-out: apparent Kd, n = 1
# CIT = test system: CIT; set-up: species or system human, MV4-11 + K-562 + COLO205 + SK-N-BE2 + OVCAR-8; details: compound concentrations:0.3nM, 1nM, 3nM, 10nM, 30nM, 100nM, 300nM, 1000nM,R2:0.97918771846363795,slope:1.88206182244377,EC50 Standard Error, by the legend:Standard error of the EC50 estimation as provided by the drc package.
# MOB1A = test system: MOB1A; set-up: species or system human, MV4-11 + K-562 + COLO205 + SK-N-BE2 + OVCAR-8; details: compound concentrations:0.3nM, 1nM, 3nM, 10nM, 30nM, 100nM, 300nM, 1000nM,R2:0.920591021551731,slope:1.01230388230399,EC50 Standard Error, by the legend:Standard error of the EC50 estimation as provided by the drc package.
# PKN2 = test system: PKN2; set-up: species or system human, MV4-11 + K-562 + COLO205 + SK-N-BE2 + OVCAR-8; details: compound concentrations:0.3nM, 1nM, 3nM, 10nM, 30nM, 100nM, 300nM, 1000nM,R2:0.99284498309618197,slope:1.0925759067996901,EC50 Standard Error, by the legend:Standard error of the EC50 estimation as provided by the drc package.
# PRKACA = test system: PRKACA; set-up: species or system human, MV4-11 + K-562 + COLO205 + SK-N-BE2 + OVCAR-8; details: compound concentrations:0.3nM, 1nM, 3nM, 10nM, 30nM, 100nM, 300nM, 1000nM,R2:0.96854382612038603,slope:0.55494475064464099,EC50 Standard Error, by the legend:Standard error of the EC50 estimation as provided by the drc package.
# PRKACB = test system: PRKACB; set-up: species or system human, MV4-11 + K-562 + COLO205 + SK-N-BE2 + OVCAR-8; details: compound concentrations:0.3nM, 1nM, 3nM, 10nM, 30nM, 100nM, 300nM, 1000nM,R2:0.87991730549407599,slope:0.899687988537484,EC50 Standard Error, by the legend:Standard error of the EC50 estimation as provided by the drc package.
# PRKCB = test system: PRKCB; set-up: species or system human, MV4-11 + K-562 + COLO205 + SK-N-BE2 + OVCAR-8; details: compound concentrations:0.3nM, 1nM, 3nM, 10nM, 30nM, 100nM, 300nM, 1000nM,R2:0.978843793099339,slope:1.0046603573044399,EC50 Standard Error, by the legend:Standard error of the EC50 estimation as provided by the drc package.
# PRKCD = test system: PRKCD; set-up: species or system human, MV4-11 + K-562 + COLO205 + SK-N-BE2 + OVCAR-8; details: compound concentrations:0.3nM, 1nM, 3nM, 10nM, 30nM, 100nM, 300nM, 1000nM,R2:0.97536342523711195,slope:1.1087330186118201,EC50 Standard Error, by the legend:Standard error of the EC50 estimation as provided by the drc package.
# PRKCQ = test system: PRKCQ; set-up: species or system human, MV4-11 + K-562 + COLO205 + SK-N-BE2 + OVCAR-8; details: compound concentrations:0.3nM, 1nM, 3nM, 10nM, 30nM, 100nM, 300nM, 1000nM,R2:0.97430848163672201,slope:0.92336588926382501,EC50 Standard Error, by the legend:Standard error of the EC50 estimation as provided by the drc package.
# CSNK1D = test system: CSNK1D; set-up: species or system human, MV4-11 + K-562 + COLO205 + SK-N-BE2 + OVCAR-8; details: compound concentrations:0.3nM, 1nM, 3nM, 10nM, 30nM, 100nM, 300nM, 1000nM,R2:0.90408083948088502,slope:1.4813297755061099,EC50 Standard Error, by the legend:Standard error of the EC50 estimation as provided by the drc package.
# CSNK1E = test system: CSNK1E; set-up: species or system human, MV4-11 + K-562 + COLO205 + SK-N-BE2 + OVCAR-8; details: compound concentrations:0.3nM, 1nM, 3nM, 10nM, 30nM, 100nM, 300nM, 1000nM,R2:0.89444069129231096,slope:0.86279178326481998,EC50 Standard Error, by the legend:Standard error of the EC50 estimation as provided by the drc package.
# MAPK14 = test system: MAPK14; set-up: species or system human, MV4-11 + K-562 + COLO205 + SK-N-BE2 + OVCAR-8; details: compound concentrations:0.3nM, 1nM, 3nM, 10nM, 30nM, 100nM, 300nM, 1000nM,R2:0.95433345689641902,slope:0.62517275376181303,EC50 Standard Error, by the legend:Standard error of the EC50 estimation as provided by the drc package.
# MAPKAPK2 = test system: MAPKAPK2; set-up: species or system human, MV4-11 + K-562 + COLO205 + SK-N-BE2 + OVCAR-8; details: compound concentrations:0.3nM, 1nM, 3nM, 10nM, 30nM, 100nM, 300nM, 1000nM,R2:0.91890870064253904,slope:1.05096662120135,EC50 Standard Error, by the legend:Standard error of the EC50 estimation as provided by the drc package.
# RIPK2 = test system: RIPK2; set-up: species or system human, MV4-11 + K-562 + COLO205 + SK-N-BE2 + OVCAR-8; details: compound concentrations:0.3nM, 1nM, 3nM, 10nM, 30nM, 100nM, 300nM, 1000nM,R2:0.98843771673654501,slope:0.97698272947785902,EC50 Standard Error, by the legend:Standard error of the EC50 estimation as provided by the drc package.
# RIPK3 = test system: RIPK3; set-up: species or system human, MV4-11 + K-562 + COLO205 + SK-N-BE2 + OVCAR-8; details: compound concentrations:0.3nM, 1nM, 3nM, 10nM, 30nM, 100nM, 300nM, 1000nM,R2:0.88646274803772895,slope:5.0878054739021197,EC50 Standard Error, by the legend:Standard error of the EC50 estimation as provided by the drc package.
# SPR = test system: SPR; set-up: species or system human, MV4-11 + K-562 + COLO205 + SK-N-BE2 + OVCAR-8; details: compound concentrations:0.3nM, 1nM, 3nM, 10nM, 30nM, 100nM, 300nM, 1000nM,R2:0.99512909296274499,slope:1.24359258072984,EC50 Standard Error, by the legend:Standard error of the EC50 estimation as provided by the drc package.
# TGFBR2 = test system: TGFBR2; set-up: species or system human, MV4-11 + K-562 + COLO205 + SK-N-BE2 + OVCAR-8; details: compound concentrations:0.3nM, 1nM, 3nM, 10nM, 30nM, 100nM, 300nM, 1000nM,R2:0.95772159417417102,slope:0.90025260883160396,EC50 Standard Error, by the legend:Standard error of the EC50 estimation as provided by the drc package.
# ADCK1 = details: compound concentrations:3nM, 10nM, 30nM, 100nM, 300nM, 1000nM, 3000nM, 30000nM,R2:0.94101841538293196,slope:0.49878905871205997,EC50 Standard Error, by the legend:Standard error of the EC50 estimation as provided by the drc package.
# CSNK2A1;CSNK2A3 = details: compound concentrations:3nM, 10nM, 30nM, 100nM, 300nM, 1000nM, 3000nM, 30000nM,R2:0.95393018675228303,slope:1.4690097586887201,EC50 Standard Error, by the legend:Standard error of the EC50 estimation as provided by the drc package.
molecule,measurement,setting,value
Cn1ncc2c(N)ncnc21 [SKF-18267],potency estimated from few doses,ABCD3; CATDS: 4.0800331971119997E-3,1270 nM
O=C1NC(=O)C(N2CCc3ccccc32)=C1c1ccccc1Cl [SB-373598],potency estimated from few doses,PRKD1; compound concentrations:100 nM and 1000 nM (sheet 'Samples'),1580 nM
CCn1c(-c2nonc2N)nc2c(C#CC(C)(C)O)nc(OCCN)cc21.CCn1c(-c2nonc2N)nc2c(C#CC(C)(C)O)nc(OCCN)cc21.Cl.Cl [GSK902056A],EC50,CIT,279 nM
same,Kd,CIT; read-out: apparent Kd,279 nM
same,EC50,MOB1A,223 nM
same,Kd,MOB1A; read-out: apparent Kd,223 nM
same,EC50,PKN2,401 nM
same,Kd,PKN2; read-out: apparent Kd,401 nM
same,EC50,PRKACA,230 nM
same,Kd,PRKACA; read-out: apparent Kd,212 nM
same,EC50,PRKACB,145 nM
same,Kd,PRKACB; read-out: apparent Kd,145 nM
same,EC50,PRKCB,410 nM
same,Kd,PRKCB; read-out: apparent Kd,401 nM
same,EC50,PRKCD,124 nM
same,Kd,PRKCD; read-out: apparent Kd,124 nM
same,EC50,PRKCQ,58.7 nM
same,Kd,PRKCQ; read-out: apparent Kd,58.7 nM
CCn1c(-c2nonc2N)nc2c(-c3ccccc3)ncc(OCCCN)c21.CCn1c(-c2nonc2N)nc2c(-c3ccccc3)ncc(OCCCN)c21.O=C(O)C(F)(F)F.O=C(O)C(F)(F)F [GSK260205A],potency estimated from few doses,"PRKD1; compound concentrations: 100 nM and 1000 nM (sheet 'Samples'), CATDS: 2.9847294929188299E-2",1340 nM
Cl.NCc1ccc(-c2nc(-c3ccc(Cl)c(O)c3)c(-c3ccncc3)[nH]2)cc1 [SB-476429-A],EC50,CSNK1D,300 nM
same,Kd,CSNK1D; read-out: apparent Kd,300 nM
same,EC50,CSNK1E,642 nM
same,Kd,CSNK1E; read-out: apparent Kd,642 nM
same,EC50,MAPK14,174 nM
same,Kd,MAPK14; read-out: apparent Kd,174 nM
same,EC50,MAPKAPK2,174 nM
same,Kd,MAPKAPK2; read-out: apparent Kd,174 nM
same,EC50,RIPK2,55.9 nM
same,Kd,RIPK2; read-out: apparent Kd,28.8 nM
same,EC50,RIPK3,296 nM
same,Kd,RIPK3; read-out: apparent Kd,289 nM
same,EC50,SPR,32.8 nM
same,Kd,SPR; read-out: apparent Kd,32.8 nM
same,EC50,TGFBR2,871 nM
same,Kd,TGFBR2; read-out: apparent Kd,767 nM
Entospletinib,EC50,ADCK1,16.4 µM
same,Kd,ADCK1; read-out: apparent Kd,10.5 µM
same,EC50,CSNK2A1;CSNK2A3,1590 nM
same,Kd,CSNK2A1;CSNK2A3; read-out: apparent Kd,1590 nM
COc1ccc(-n2cnc3c(N)ncnc32)cc1 [SKF-97236],potency estimated from few doses,ABCD3; CATDS: 0.13687794544238399,1490 nM

# Source: paper PMC11062922 (Nature Chemical Biology, 2023)
